In PubChem BioAssay AID449762 (Southern Research Specialized Biocontainment Screening …, 2010) one finds inhibition data, which are given here for 95 compounds.

Out of some 330,000 compounds screened, about 1,900 (0.58%) were called active. Inconclusive results (about 4%) are left out. Not all results are given here. Entries with a potency or affinity are not part of this list. A number with no mark means an inactive call. Cut-off read from the data, not from the text of the source: inconclusive = inhibition above about 70% without an active follow-up result; inactive = below that.

This assay is described as follows: M. tuberculosis growth inhibition, HTS (AID 449762).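 Note: bacterial growth assessed after seven days of incubation.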 The following applies: M. tuberculosis H37Rv growth inhibition, 7H9 media; at 25 µM; hits give high values.
Consider `O=[N+]([O-])c1ccc(C2CN=C(Nc3ccccc3)S2)cc1` (stereo not given), for which the inhibition (usually the relative decrease from the control value, in per cent) is 0.07%. Take `CC1CN=C(Nc2ccccc2)S1` (stereo not given): the inhibition was 1.32%. Regarding `Cc1cc2c(OCC(O)CN3CCCCC3)cccc2[nH]1` (stereo not given), the inhibition is -0.02%. For `COc1cc(C(=O)ONC(=O)c2ccc(OC(F)F)cc2)cc(OC)c1OC` the value was 0.02%; for `O=C(NCc1ccc(Cl)cc1)C1CCCN(c2cnccn2)C1` (stereo not given), 3.46%; for `O=C(COc1ccc(S(=O)(=O)N2CCOCC2)cc1Cl)NCCN1CCOCC1`, 0.71%. For `COc1ccc(-c2csc(-n3ncc(-c4ccccn4)c3N)n2)cc1`, the inhibition is 1.41%. For `Nc1c(-c2cccs2)cnn1-c1nc(-c2ccc(F)cc2)cs1` the value was -11.5%; for `COc1ccc(-c2n[nH]c(=S)n2CC(C)C)cc1`, -17.2%; for `CN(C)CCCN(C(=O)c1ccc(C(=O)c2ccccc2)cc1)c1nc2cc3c(cc2s1)OCCO3`, 2.4%.

Consider `Cn1cc(C(=O)c2ccccc2C(=O)O)cc1C(=O)C(Cl)(Cl)Cl`, for which the inhibition is 1.33%.

As to `C=CCNC(=S)NNC(=O)c1cccc2ccccc12`, the inhibition was -8.25%. For `CN(c1ccccc1)S(=O)(=O)c1ccc(C(=O)OCC(=O)NCc2cccs2)cc1` the value was -2.53%; for `CCN1C(=O)N[C@@H](c2cccc(C(F)(F)F)c2)C(C(=O)OC)=C1C`, -2.1%; for `CCN1C(N(C)CCc2cccs2)=N[C@@H](c2ccccc2)C(C(=O)OC)=C1C`, -2.75%.

Turning to `C=CC[C@@H](Cc1ccc(F)cc1)C(=O)OC[C@H]1CCCN1C(=O)[C@@H](CC=C)CC(=O)N[C@@H](CO)Cc1ccccc1`, the inhibition is -0.18%.

Consider `O=C(SCC(O)C(O)CS)c1cccs1` (stereo not given), for which the inhibition was -1.44%. With `COc1ccc(C(=O)NN=C2CCCC2)c(OC)c1` the figure was -0.32%. For `O=C(C1CCC1)N1CCc2cc(S(=O)(=O)N3CCCCC3)ccc21` the value was -8.32%; for `O=C(C1CCCCC1)N1CCc2ccccc21`, 0.1%; for `O=C(Nc1ccncc1)c1cc(-c2cccc(Br)c2)nc2ccccc12`, -13.1%. For `CCn1nc(NS(=O)(=O)c2ccc([N+](=O)[O-])cc2)c2cc3cc(C)ccc3nc21` the value was 2.04%; for `COc1cccc(C(=O)OC(C)C(=O)Nc2ccc3c(c2)OCO3)c1` (stereo not given), -7.8%; for `COc1ccc(-n2nc(C(=O)NCC(=O)N3CCCCCC3)c3ccccc3c2=O)cc1OC`, -4.92%.

On to `COc1ccc(Cn2cnc3c(N)c(C)c(C)cc32)cc1`, for which the inhibition is -12.4%. With `CN(C)c1nc(SCc2ccccc2Cl)nc2c1CCCC2` the figure was 20.2%; with `COC(=O)CSc1nc(SCc2ccccc2Cl)nc2c1CCCC2`, -6.09%. For `CC(C)OC(=O)c1nnn(-c2nonc2N)c1CN1CCCCCC1` the value was -9.91%; for `Cc1ccc(OCc2cc(C(=O)NCCn3cccn3)no2)cc1C`, 10.8%. For `COc1ccc(C(=O)NC(NC(=S)Nc2ccc(S(N)(=O)=O)cc2)C(Cl)(Cl)Cl)cc1` (stereo not given) the value was -5.71%. On to `Oc1ccc(C2=CCNCC2)cc1O`, for which the inhibition was -1.15%. For `CN1c2ccc([N+](=O)[O-])cc2N(C)C1(C)c1ccccc1` (stereo not given) the value was -1.96%.

For `CN1c2ccccc2N(C)C1(C)c1ccccc1`, the inhibition is 4.29%. For `Cc1cc(C=C2C(=O)N(C)C(=S)N(C)C2=O)c(C)n1-c1cccnc1` the value was -1.48%; for `Cc1cc(/C=C2/SC(=S)N(c3cccc(Cl)c3)C2=O)c(C)n1-c1cccnc1`, 59.7%; for `COc1cccc(CCc2nnc(CCC(=O)N3CCN(Cc4ccccn4)CC3)o2)c1`, -0.82%. For `COc1ccccc1C(=O)c1c(C)c(CCC#N)n2ccccc12` the value was 2.58%; for `O=C(COC(=O)C12CC3CC(CC(C3)C1)C2)N1CCN(S(=O)(=O)c2ccccc2)CC1`, 6.15%.

With `CN(C1CCCCC1)S(=O)(=O)c1ccc(SCC(=O)NC(C)(C)C)nc1`, the inhibition is -0.68%. With `CN(C)C(=O)Oc1c(Cl)cc(Cl)c2cccnc12` the figure was 0.5%.

For the compound `CN1CCN(Cc2cc(Cl)c3cccnc3c2OC(=O)c2cccs2)CC1`, the inhibition was -8.53%.

Regarding `CN1C(=O)CC(N2CCN(CCN=CC3=C(O)CC(C)(C)CC3=O)CC2)C1=O` (stereo not given), the inhibition was 9.46%.

Take `O=C(CS(=O)(=O)Cc1ccccc1)Nc1ccc(Br)cc1F`: the inhibition was -10.1%. With `CCOC(=O)c1c(C)n(OC)c2ccc3c(no[n+]3[O-])c12` the figure was -8.43%.

Regarding `COn1c2c(c3c4no[n+]([O-])c4ccc31)CCCC2`, the inhibition was 12.5%. With `Cc1ccc2[nH]c(=O)c(CN(CC3CCCO3)C(=O)c3ccncc3)cc2c1` (stereo not given) the figure was 4.74%; with `CN1CCc2c(C#N)c(N3CCCCC3)nc(NCc3ccccc3)c2C1`, 8.6%; with `CCCCCNc1nc(NCCCO)c(C#N)c2c1CN(C)CC2`, 1.69%. Consider `CC(=O)NC(C)(CC(=O)c1ccccc1)c1ccccc1` (stereo not given), for which the inhibition is -8.86%. With `S=C(NCCCN1CCOCC1)N(Cc1ccccc1)Cc1ccccc1` the figure was -1.92%. For the compound `C=CCSc1nn2c(=O)c3ccccc3nc2s1`, the inhibition is 66.1%. For `Cc1ccccc1Nc1nn2c(=O)c3ccccc3nc2s1` the value was 4.93%. With `Cc1nc(SCC(C)C)[nH]c(=O)c1Cc1ccccc1` the figure was -4.67%; with `O=C(OCc1nnc(-c2ccccc2)o1)c1ccc([N+](=O)[O-])s1`, 63.8%. In the case of `O=C(OCc1nnc(-c2ccccc2)o1)c1ccccc1`, the inhibition was 3.86%. For `COc1ccc(OC)c(NC2=NCCCS2)c1`, the inhibition was -1.69%. With `COc1ccc(C(CNC(=O)C(=O)NC2CCCCC2)N2CCN(C)CC2)cc1` (stereo not given) the figure was -12.6%; with `COc1ccc(OC)c(N2Cc3ccccc3C2)c1`, 3.42%. `COc1ccccc1NC(=O)Nc1nc(CC(=O)NCc2c(F)cccc2F)cs1`: the inhibition is 29.2%. For `COc1ccccc1CC(=O)N1CCN(c2ccccc2F)CC1` the value was 3%. With `O=C(Nc1cccc(S(=O)(=O)N2CCOCC2)c1)c1cc(=O)[nH]c2ccccc12` the figure was -2.49%; with `CN(C)Cc1nc2ccccc2c(=O)n1CC#N`, -2.77%; with `N#CCn1c(Cc2ccccc2)nc2ccccc2c1=O`, -1.48%. Consider `CCOCCc1nnc(NC(=O)CS(=O)(=O)c2ccc(C)cc2)s1`, for which the inhibition was -7.28%. With `COc1ccccc1CN1CCC(n2nccc2NC(=O)CCCc2ccccc2)CC1` the figure was 3.32%; with `CCOC(=O)C1=C(CSc2nc3c(cc2C#N)CN(C)CC3)OC(N)=C(C#N)C1c1ccc(Cl)cc1` (stereo not given), -0.9%. Turning to `COc1ccc(C(CC(=O)NCCCN2CCOCC2)NS(=O)(=O)c2ccc(C)cc2)cc1` (stereo not given), the inhibition was -3.32%.

Regarding `Cc1ccc(NC(=O)C2CCN(c3cnccn3)CC2)cc1`, the inhibition was -0.63%.

Take `CCCc1ccc(NC(=O)C2CCCN(c3cnccn3)C2)cc1` (stereo not given): the inhibition is 3.51%.

Turning to `COc1ccc(NC(=O)C2CCCN2S(=O)(=O)c2ccc3c(c2)CCC(=O)N3)cc1` (stereo not given), the inhibition was -21%. For `CCCn1c(CCc2ccccc2)nnc1SCC(=O)N1CCCC1` the value was -5.53%; for `C[C@]12CCC(=O)C=C1CC[C@@H]1C2[C@H](O)C[C@]2(C)C(=O)CCC12` (stereo not given in full), 2.16%. With `Cc1cc(NC(=O)c2cc(-c3cccnc3)nc3c(C)c(C)ccc23)no1` the figure was 2.95%; with `Cc1nnc(NC(=O)c2cc(-c3ccncc3)nc3c(C)cccc23)s1`, 9.24%. For `CCN(CC)S(=O)(=O)c1cccc(-c2n[nH]c(=S)n2CC(C)C)c1`, the inhibition is 4.49%.

For the compound `COC(=O)N(NC(=O)C(O)(CCC(C)C)CCC(C)C)c1ccccc1`, the inhibition is 2.67%.

As for `CCOC(OCC)P(=O)(C(C)C)C(C)C`, the inhibition was -4.61%. For `Cc1ccc(-c2nnc3c(C(F)(F)F)nc4ccccc4n23)cc1` the value was 0.23%; for `CC(C)c1cc(-c2cc(-c3ccccc3)on2)nc(NC2CCCC2)n1`, 5.62%. For `Cc1cc(-c2cc(-c3ccc(Cl)cc3)on2)nc(NC2CCCC2)n1` the value was 31.4%; for `CCCCN(C)C(=O)CC(NS(=O)(=O)c1ccc(NC(C)=O)cc1)C(C)C` (stereo not given), 0.04%; for `Cc1ccc(-n2nnnc2CNC(=O)c2ccc(Br)o2)cc1C`, 11.2%. For `O=C(NCc1nnnn1-c1ccc(Cl)cc1)c1ccc(Br)o1`, the inhibition is -0.54%. With `O=C(O)C1C2C=CC(C2)C1C(=O)NCc1ccc(Cl)cc1Cl` (stereo not given) the figure was 7.08%; with `Oc1ccccc1-c1cc(C(F)(F)F)nc(-c2ccccc2)n1`, 6.24%; with `Oc1ccccc1-c1cc(C(F)(F)C(F)F)nc(-c2ccccc2)n1`, 12.1%. With `COc1ccc(C)cc1N/C(N)=N/c1nc(C)cc(C)n1` the figure was 5.92%. Take `Cc1cc(C)nc(/N=C(\N)Nc2cc([N+](=O)[O-])ccc2C)n1`: the inhibition was 1.78%. With `CC(=O)N/C(=C\c1ccccc1)C(=O)OCC(=O)NC(C)C12CC3CC(CC(C3)C1)C2` (stereo not given) the figure was 10.4%; with `O=C(CCC(=O)OCc1ccc([N+](=O)[O-])cc1)Nc1ccccc1Cl`, -11.9%; with `CC(C)(C)c1ccc(C(=O)NNC(=O)c2ccc(Cl)cc2)cc1`, -6.43%. With `CC(C)(C)NC(=O)C(=O)NNC(=O)c1ccccc1` the figure was -5.28%; with `Cc1cc(C)c(S(=O)(=O)c2cc(F)ccc2C)c(Cl)n1`, 6.18%; with `Cc1cc(/C([O-])=C(/C(=S)Nc2ccc(F)cc2)[n+]2ccccc2)c(C)n1-c1ccc(F)cc1`, -9.36%. Turning to `Cc1cc(/C([O-])=C(/C(=S)Nc2ccccc2)[n+]2ccccc2)c(C)n1-c1ccccc1`, the inhibition was 38.1%.
